Our source for the Potency values is PubChem BioAssay (Tox21).

A short description of assay [1]: Nuclear factor erythroid 2-related factor 2/antioxidant responsive element (Nrf2/ARE) small molecule agonists: qHTS cell viability counter screen in human keratinocytes (AID 1919968; active = well fitted cell-killing curve with a large enough effect in the repeat runs; also: nearly all actives have a fitted effect of over 55% in size). The procedure, abridged: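 Stably transfected HaCaT (KeratinoSens), 1,500/well. Test agents in DMSO were applied for 23 h, 37 C/5% CO2. CellTiter-Fluor was incubated 1 h before the fluorescence read.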

Assay [2] is described as follows: Nuclear factor erythroid 2-related factor 2/antioxidant responsive element (Nrf2/ARE) small molecule agonists: luciferase reporter gene qHTS assay in human keratinocytes (AID 1919969). Also: nearly all actives have a fitted effect of over 35% in size. Also: potency is read from the fitted curve at half-maximal effect.
The target of assay [3] is Gonadotropin-releasing hormone receptor (Homo sapiens) (UniProt P30968). Briefly: Human gonadotropin-releasing hormone receptor (GnRHR) small molecule agonists, calcium flux assay in GnRHR-HEK293 cells (AID 1920063). Also: nearly all actives have a fitted effect of over 35% in size. The procedure, abridged:
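Stable human GnRHR HEK293 line. 18 h plating, then calcium dye for 1 h at 37 C. Agonist-mode compound addition from DMSO stocks; fluorescence monitored 3 min.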

The nature of assay [4]: G protein-coupled receptor (GPCR) small molecule agonists, calcium flux assay: HEK293 wild type cell line counter screen (AID 1920065). The procedure, abridged: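 Following 18 h incubation at 37 C/5% CO2, plates got calcium dye for 1 h; compounds, ATP or DMSO were then pinned in and fluorescence followed kinetically (480/540 nm).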
Assay [5] is described as follows: p53 small molecule agonists, cell-based qHTS assay with human liver microsomes (AID 1963577).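 Also: p53 response element beta-lactamase reporter cells with liver microsomes plus NADPH.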 The procedure, abridged: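 HLM-supplemented p53RE-bla reporter assay: 16 h compound exposure at 37 C, microsomes and NADPH each 0.5 mg/mL final, read by fluorescence intensity.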
Assay [6] is described as follows: p53 small molecule agonists, cell-based qHTS assay with rat liver microsomes (AID 1963578). The procedure, abridged:
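Quantitative HTS of the Tox21 10K library: p53RE-bla cells, rat liver microsomes plus NADPH at 0.5 mg/mL final each, 16 h at 37 C, beta-lactamase fluorescence detection.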

Assay [7] can be described thus: p53 small molecule agonists, cell-based qHTS assay with human liver microsomes: qHTS cell viability counter screen (AID 1963579). Also: nearly all actives have a fitted effect of over 45% in size. In outline: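 Viability of p53RE-bla cells is measured as CellTiter-Glo luminescence following a 16 h, 37 C incubation with compound, liver microsomes from human donors and NADPH.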
The nature of assay [8]: p53 small molecule agonists, cell-based qHTS assay with rat liver microsomes: qHTS cell viability counter screen (AID 1963580). Also: nearly all actives have a fitted effect of over 45% in size. The procedure, abridged: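 Cytotoxicity counter screen: intracellular ATP measured by CellTiter-Glo luminescence in the same wells as the beta-lactamase reporter read, on HCT-116 p53RE-bla cells exposed 16 h at 37 C to compounds with rat liver microsomes and NADPH, each 0.5 mg/mL final.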

Assay [9] is described as follows: p53 small molecule agonists, cell-based qHTS assay: qHTS cell viability counter screen (AID 1963581). Also: nearly all actives have a fitted effect of over 45% in size. The procedure, abridged: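 qHTS counter screen: 16 h compound exposure at 37 C of p53RE-bla HCT-116 cells (4,000 per well, seeded 5 h prior), cell viability by ATP luminescence.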
Assay [10] is described as follows: p53 small molecule agonists, cell-based qHTS assay (AID 1963582; active = well fitted activation curve with a large enough effect in the signal ratio in the repeat runs, not every such curve was filed as active; the % refers to the signal ratio). In outline: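 Measured: fluorescence from cleaved LiveBLAzer substrate. System: p53RE-bla cells, 16 h compound treatment at 37 C, 2 h substrate step at room temperature.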
Assay [11] concerns the target 5-hydroxytryptamine receptor 2A (Homo sapiens) (UniProt P28223). The assay can be described thus: 5-hydroxytryptamine receptor 2A (HTR2A) small molecule antagonists, cell-based qHTS assay (AID 1963586). Also: nearly all actives have a fitted effect of over 45% in size. The procedure, abridged: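 CHO cells stably expressing human HTR2A were plated for 18 h at 37 C, then loaded with calcium dye for 1 h. Compounds were preincubated 5 min at room temperature before DOI (4 nM solution) was added. Kinetic fluorescence was read for 3 min.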

For assay [12] the target is unchanged. Briefly: 5-hydroxytryptamine receptor 2A (HTR2A) small molecule agonists, cell-based qHTS assay (AID 1963587). Also: nearly all actives have a fitted effect of over 30% in size. The procedure, abridged:
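CHO cells stably expressing human HTR2A, plated 18 h, loaded with calcium dye 1 h at 37 C. Agonist mode: compounds added and intracellular calcium fluorescence recorded kinetically for 2 min at 1 sec intervals.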

The target in assay [13] is Muscarinic acetylcholine receptor M1 (Homo sapiens) (UniProt P11229). The assay can be described thus: Cholinergic receptor muscarinic 1 (CHRM1) small molecule antagonists, cell-based qHTS assay (AID 1963588). Also: nearly all actives have a fitted effect of over 40% in size. The procedure, abridged:
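Compounds were tested at 15 concentrations in three independent runs. Dye-loaded CHRM1-CHO cells were exposed 5 min at room temperature before stimulation by acetylcholine added at 50nM. Intracellular calcium was read kinetically on FDSS for 3 min.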

For assay [14] the target is unchanged. Briefly: Cholinergic receptor muscarinic 1 (CHRM1) small molecule agonists, cell-based qHTS assay (AID 1963589). Also: nearly all actives have a fitted effect of over 35% in size. The procedure, abridged: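 Kinetic fluorescence (1 s intervals) of calcium-sensitive dye in human M1 CHO cells after compound addition; cells pre-incubated 18 h at 37 C/5% CO2 and dye-loaded 1 h.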
A short description of assay [15]: cAMP Responsive Elements (CRE) small molecule agonists, cell-based qHTS assay (AID 1963590). The procedure, abridged: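 Test agents in DMSO were incubated 3 h at 37 C/5% CO2 with CRE-bla HEK 293T cells seeded 18 h earlier; LiveBLAzer B/G FRET substrate was added and read after 2 h at room temperature.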
A short description of assay [16]: cAMP Responsive Elements (CRE) small molecule antagonists, cell-based qHTS assay (AID 1963591; active = well fitted inhibition curve with a large enough effect in the signal ratio in the repeat runs, not every such curve was filed as active; the % refers to the signal ratio). In outline: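 Reporter line CRE-bla HEK 293T in dialyzed-FBS DMEM; cells preincubated 18 h, treated 3 h with compound plus NKH477 (0.25 uM final); LiveBLAzer FRET, 2 h RT.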
Assay [17] has as its target Beta-2 adrenergic receptor (Homo sapiens) (UniProt P07550). The assay can be described thus: Adrenergic beta2 receptor (ADRB2) small molecule antagonists, cell-based qHTS assay (AID 1963592). Also: series mostly up to about 92 µM; nearly all actives have a fitted effect of over 50% in size. The procedure, abridged: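 Assay format: CHO-ADRB2 cells, 18-20hr seeding at 37C/5% CO2, then compound plus 1nM isoproterenol agonist mix for 0.5hr RT. Homogeneous time-resolved fluorescence cAMP detection after 1hr, expressed as 665/615 nm ratio.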

For assay [18] the target is unchanged. The assay can be described thus: Adrenergic beta2 receptor (ADRB2) small molecule agonists, cell-based qHTS assay (AID 1963593).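 Also: CHO cells stably overexpressing human ADRB2.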 In outline: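 CHO cells stably over-expressing ADRB2 were plated overnight at 37C, then dosed with compounds plus a stimulation mix containing 100uM IBMX and 25uM Ro-20-1724 for 0.5hr at room temperature. cAMP was measured by HTRF competition, 1hr.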

Assay [19] has as its target D(2) dopamine receptor (Homo sapiens) (UniProt P14416). Briefly: Dopamine D2 receptor (DRD2) small molecule agonists, cell-based qHTS assay (AID 1963594). Also: nearly all actives have a fitted effect of over 35% in size. The procedure, abridged: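 HEK293 cells stably expressing human DRD2, pre-treated with PDE inhibitor Ro20-1724 (0.1 mM final) and compound 10 min at room temperature, then stimulated with NKH477 (200nM […]) for 30 min. cAMP read by HTRF (665/620 nm).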

Assay [20] shares this target. The assay can be described thus: Dopamine D2 receptor (DRD2) small molecule antagonists, cell-based qHTS assay (AID 1963595; active = well fitted inhibition curve with a large enough effect in the signal ratio in the repeat runs, with a control signal flat; the % refers to the signal ratio). The procedure, abridged:
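Antagonist mode in DRD2-HEK293 cells: after compound addition with 0.1 mM Ro20-1724, cells received quinpirole (12 nM) and NKH477 (200 nM) for 30 min at room temperature; HTRF cAMP read after 1 h detection.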

A number with no mark means an inactive call. Inconclusive results are not listed. Activity calls are given as the source filed them. Unless noted, calls follow the shape of the full dose curve.

Muscarinic acetylcholine receptor M1 (Homo sapiens), sequence (P11229 whole entry, looked up): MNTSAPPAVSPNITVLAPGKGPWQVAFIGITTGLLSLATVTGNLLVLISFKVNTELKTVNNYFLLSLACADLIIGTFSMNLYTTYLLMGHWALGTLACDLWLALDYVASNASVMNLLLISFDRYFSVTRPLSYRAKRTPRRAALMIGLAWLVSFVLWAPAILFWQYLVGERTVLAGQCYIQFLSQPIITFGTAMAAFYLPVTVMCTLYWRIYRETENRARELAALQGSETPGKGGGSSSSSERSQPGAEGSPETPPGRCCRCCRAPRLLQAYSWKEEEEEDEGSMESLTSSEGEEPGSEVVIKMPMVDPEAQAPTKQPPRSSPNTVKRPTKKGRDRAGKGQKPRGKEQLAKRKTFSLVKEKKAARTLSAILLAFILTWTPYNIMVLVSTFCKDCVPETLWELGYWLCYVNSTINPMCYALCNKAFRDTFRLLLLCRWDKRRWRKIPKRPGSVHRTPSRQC
5-hydroxytryptamine receptor 2A (Homo sapiens), sequence (P28223 whole entry, looked up): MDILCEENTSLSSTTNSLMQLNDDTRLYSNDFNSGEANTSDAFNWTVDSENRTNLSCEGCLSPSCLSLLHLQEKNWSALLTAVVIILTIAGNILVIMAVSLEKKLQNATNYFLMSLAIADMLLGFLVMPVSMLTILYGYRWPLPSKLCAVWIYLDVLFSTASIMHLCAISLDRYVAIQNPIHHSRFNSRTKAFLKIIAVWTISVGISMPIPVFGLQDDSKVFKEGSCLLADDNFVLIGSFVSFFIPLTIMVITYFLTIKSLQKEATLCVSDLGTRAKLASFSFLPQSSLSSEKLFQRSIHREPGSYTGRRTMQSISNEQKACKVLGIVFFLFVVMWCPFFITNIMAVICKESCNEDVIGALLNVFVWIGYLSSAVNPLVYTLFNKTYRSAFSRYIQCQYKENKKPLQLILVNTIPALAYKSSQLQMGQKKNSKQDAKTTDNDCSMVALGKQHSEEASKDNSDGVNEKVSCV
D(2) dopamine receptor (Homo sapiens), sequence (P14416 whole entry, looked up): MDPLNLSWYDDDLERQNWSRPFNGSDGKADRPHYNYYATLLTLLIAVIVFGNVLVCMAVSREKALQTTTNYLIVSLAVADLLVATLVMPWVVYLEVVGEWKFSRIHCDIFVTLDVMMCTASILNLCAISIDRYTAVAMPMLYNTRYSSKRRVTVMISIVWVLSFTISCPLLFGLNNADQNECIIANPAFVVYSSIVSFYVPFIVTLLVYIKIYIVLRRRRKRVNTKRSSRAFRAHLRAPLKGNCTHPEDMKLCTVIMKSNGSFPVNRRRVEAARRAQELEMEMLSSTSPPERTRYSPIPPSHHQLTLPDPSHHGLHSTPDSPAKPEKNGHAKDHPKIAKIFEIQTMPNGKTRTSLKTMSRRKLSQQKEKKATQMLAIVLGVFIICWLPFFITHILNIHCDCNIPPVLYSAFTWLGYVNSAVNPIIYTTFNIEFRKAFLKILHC
Beta-2 adrenergic receptor (Homo sapiens), sequence (P07550 whole entry, looked up): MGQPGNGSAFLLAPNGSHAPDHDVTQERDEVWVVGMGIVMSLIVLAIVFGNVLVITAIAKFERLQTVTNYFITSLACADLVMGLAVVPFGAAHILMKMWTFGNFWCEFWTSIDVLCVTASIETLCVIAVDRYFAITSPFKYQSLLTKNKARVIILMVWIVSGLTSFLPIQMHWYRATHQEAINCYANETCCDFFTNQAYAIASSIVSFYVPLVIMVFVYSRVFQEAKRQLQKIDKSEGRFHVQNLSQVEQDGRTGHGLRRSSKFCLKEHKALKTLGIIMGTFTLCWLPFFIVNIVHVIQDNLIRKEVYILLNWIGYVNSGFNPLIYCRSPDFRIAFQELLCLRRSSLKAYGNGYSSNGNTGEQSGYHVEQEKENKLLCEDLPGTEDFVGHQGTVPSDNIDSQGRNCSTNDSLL
Gonadotropin-releasing hormone receptor (Homo sapiens), sequence (P30968 whole entry, looked up): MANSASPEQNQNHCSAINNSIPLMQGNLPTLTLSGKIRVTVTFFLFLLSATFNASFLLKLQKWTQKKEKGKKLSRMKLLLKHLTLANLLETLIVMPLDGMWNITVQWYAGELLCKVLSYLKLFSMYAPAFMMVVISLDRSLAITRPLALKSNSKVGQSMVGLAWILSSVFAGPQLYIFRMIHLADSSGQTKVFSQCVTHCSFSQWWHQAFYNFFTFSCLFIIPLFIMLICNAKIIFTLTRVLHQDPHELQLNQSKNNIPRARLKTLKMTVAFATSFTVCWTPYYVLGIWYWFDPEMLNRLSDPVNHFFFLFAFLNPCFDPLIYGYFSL

Regarding `OC[C@H]1O[C@H](O[C@H]2O[C@H](CO)[C@@H](O)[C@H](O)[C@H]2O)[C@H](O)[C@@H](O)[C@@H]1O`, the Potency entry in assay [1], in assay [2], in assay [3], in [4], in [5] and in assay [6] was “inactive” each time. Also, the Potency entry in [7], in assay [8], in assay [9], in assay [10], in assay [11] and in [12] was “inactive” in each case. The Potency entry in [13], in assay [14], in assay [15], in assay [16], in [17] and in [18] was “inactive” each time. Also, the Potency result in assay [19] and in assay [20] was “inactive” in each case.
`COC(=O)c1ccccc1C`: the Potency entry in [1], in assay [2], in assay [3], in assay [4], in assay [5] and in assay [6] was “inactive” throughout. The Potency result in assay [7], in [8], in [9], in assay [10], in [11] and in assay [12] was “inactive” throughout. The Potency result in assay [13], in [14], in [15], in [16], in assay [17] and in assay [18] was “inactive” throughout. Moreover, the Potency result in [19] and in assay [20] was “inactive” each time.
With `CC(C)OCCO`, the Potency result in assay [1], in assay [2], in [3], in [4], in assay [5] and in [6] was “inactive” each time. Also, the Potency result in assay [7], in assay [8], in [9], in [10], in assay [11] and in assay [12] was “inactive” in each case. Moreover, the Potency result in assay [13], in assay [14], in assay [15], in assay [16], in assay [17] and in assay [18] was “inactive” each time. Moreover, in [19], the Potency entry is “inactive”.
Consider `CCCCCCCCCCCCCC`, for which the Potency result in assay [1], in assay [2], in assay [3], in assay [4], in [5] and in [6] was “inactive” throughout. In addition, the Potency result in assay [7], in assay [8], in assay [9], in assay [10], in assay [11] and in assay [12] was “inactive” throughout. The Potency result in assay [13], in [14], in assay [15], in assay [16], in assay [17] and in assay [18] was “inactive” throughout. Further, the Potency result in assay [19] and in assay [20] was “inactive” throughout.
In the case of `O=C(O)c1cc2ccccc2nc1C(=O)O`, the Potency result in [1], in [3], in assay [4], in [5], in assay [6] and in [7] was “inactive” each time. The Potency result in assay [8], in assay [9], in assay [10], in assay [11], in [12] and in assay [13] was “inactive” each time. Besides, the Potency result in assay [14], in assay [15], in [16], in assay [17], in [19] and in [20] was “inactive” throughout. Also, the Potency in assay [2] was 17.2 µM (active).
For the molecule `CCC(=O)O[C@@H]1C[C@H]2CC[C@]1(C)C2(C)C`, the Potency result in [1], in [2], in assay [3], in assay [4], in assay [5] and in [6] was “inactive” in each case. In addition, the Potency result in [7], in [8], in assay [9], in assay [10], in [11] and in assay [12] was “inactive” throughout. The Potency entry in assay [13], in [14], in assay [15], in assay [16], in assay [17] and in assay [19] was “inactive” each time. In assay [20], the Potency result is “inactive”.
In the case of `CCC(C)c1ccccc1` (configuration not stated), the Potency entry in assay [1], in assay [2], in [3], in assay [4], in assay [5] and in assay [6] was “inactive” in each case. Also, the Potency entry in assay [7], in assay [8], in [9], in assay [10], in assay [11] and in assay [12] was “inactive” in each case. Moreover, the Potency result in assay [13], in [14], in [15], in assay [16], in assay [17] and in assay [18] was “inactive” in each case. For the same molecule, the Potency result in assay [19] and in assay [20] was “inactive” throughout.
